Compound activity deposited in PubChem BioAssay by The Scripps Research Institute Molecular Screening Center.
Most compounds without a hit are left out; they make up all but 2.3% or so of the library.
CHRM1 agonist = agonists of human M1 muscarinic receptor; activation, % at 3 µM; P11229; actives 0.33% (n = 360,000); CHO-K1 hM1, Fluo-8 calcium fluorescence, agonist mode; 0% DMSO, 100% acetylcholine EC100;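 active = activation above the run's mean compound activation plus 3 SD, cut at about 16% in these data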;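 also: peak over basal fluorescence ratio within a 140 s kinetic read after compound addition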
Target sequence (P11229 whole entry, looked up): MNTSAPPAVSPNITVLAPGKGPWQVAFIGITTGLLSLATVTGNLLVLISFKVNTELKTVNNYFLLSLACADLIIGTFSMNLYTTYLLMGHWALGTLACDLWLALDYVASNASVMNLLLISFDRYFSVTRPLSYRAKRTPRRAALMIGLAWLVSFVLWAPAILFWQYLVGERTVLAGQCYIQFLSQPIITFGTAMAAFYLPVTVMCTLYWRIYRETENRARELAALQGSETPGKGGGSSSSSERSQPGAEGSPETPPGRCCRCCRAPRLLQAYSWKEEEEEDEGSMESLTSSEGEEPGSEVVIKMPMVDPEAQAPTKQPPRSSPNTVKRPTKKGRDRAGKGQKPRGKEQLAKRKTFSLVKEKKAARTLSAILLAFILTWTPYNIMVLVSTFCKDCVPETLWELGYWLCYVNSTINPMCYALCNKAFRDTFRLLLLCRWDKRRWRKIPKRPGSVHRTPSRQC
M1 PAM = positive allosteric modulators of human M1 muscarinic receptor. P11229. actives 0.088% (n = 360,000). activation, % at 3 µM. CHO-K1 hM1, Fluo-8 calcium fluorescence, ACh EC20; 0% = ACh EC20, 100% = maximal ACh; in the data active = activation above about 19%, passing the limit was not always enough
CHO-K1 Ca antag = M1 antagonist counterscreen hit in parental CHO-K1 cells | ATP-induced calcium, Fluo-8 fluorescence | inhibition, % at 3 µM | actives 0.6% (n = 360,000);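 active = inhibition above a per-plate cutoff, the plate's mean sample inhibition plus 3 SD, cut at about 24% in these data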
CHO-K1 Ca ag = M1 agonist counterscreen hit in parental CHO-K1 cells | Fluo-8 calcium fluorescence; scaled to maximal ATP response, vehicle zero | activation, % at 3 µM | actives 0.48% (n = 360,000); in the data active = activation above about 15%;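 also: untransfected CHO-K1 host cells lacking M1 receptor as counterscreen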
CHRM1 antagonist = antagonists of human M1 muscarinic receptor | P11229 | CHO-K1 hM1, Fluo-8 calcium fluorescence, ACh EC80 antagonist | inhibition, % at 3 µM | actives 1.3% (n = 360,000) | AID 588852;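 active = percent inhibition above its own plate's cutoff, namely the mean of that plate's compound wells plus 3 SD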;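 also: peak over basal fluorescence ratio during 140 s after agonist addition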
M1 PAM parental = nonselective activator or artifact in parental CHO-K1 calcium assay; AID 602247; actives 0.02% (n = 360,000); ATP EC20, Fluo-8 calcium fluorescence; 0% at ATP EC20, 100% at ATP max; activation, % at 3 µM;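 active = activation above the run cutoff, the mean activation of all test compounds plus 3 SD, cut at about 40% in these data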;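 also: peak over basal fluorescence ratio in a 140 s read after ATP addition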
Each line names hits and unclear results; the compound was inactive in the other large screens.

Cn1c(=O)c2cc(NC(=O)CCc3ccccc3)ccc2n1Cc1cccc(C(F)(F)F)c1	none
Cc1nn(Cc2ccccc2)c(Cl)c1/C=C/C(=O)OCC(=O)NC(C)C(C)C (stereo not drawn)	none
CCOC1=C2[C@@H](CN(S(=O)(=O)c3ccc(C)cc3)[C@H]2c2ccccc2Cl)[C@H]2C(=O)N(C)C(=O)[C@H]2C1	none
c1ccc(CNc2nc(NCCOc3ccccc3)c3sccc3n2)cc1	CHRM1 agonist 18.7, CHO-K1 Ca antag 27.7, CHO-K1 Ca ag 35.3, CHRM1 antagonist 43.1
CCc1ccccc1NC(=S)NC1CC2CCC(C1)N2Cc1ccco1 (stereo not drawn)	none
ON=C1c2ccccc2-c2cc(Br)ccc21	none
O=C(NCCO)c1ccc2nc(-c3ccco3)c(-c3ccco3)nc2c1	none
O=c1oc2c3c4c(cc2c(C(F)(F)F)c1CCN1CCOCC1)CCCN4CCC3	CHRM1 agonist 25, CHO-K1 Ca ag 26
CCOCc1c(C(=O)NCC(c2ccco2)N2CCCC2)oc2ccccc12 (stereo not drawn)	CHRM1 antagonist 28
COc1ccc(N(C)S(=O)(=O)c2cccc(C(=O)Nc3nc4ccccc4[nH]3)c2)cc1	CHRM1 antagonist 34
Cc1ccc(S(=O)(=O)NC2=NCN(Cc3ccccc3)CN2)cc1	none
COc1ccc(-c2cc(C(=O)N(C)Cc3nc4ccccc4c(=O)[nH]3)c3ccccc3n2)cc1OC	CHRM1 antagonist 33
Cc1cc(-c2nnc(CCC(=O)NCc3cc(F)cc(C(F)(F)F)c3)o2)no1	none
Cc1cc(Nc2cccc(Cl)c2)nc(-c2ccccc2O)n1	CHO-K1 Ca antag 43
CCc1ccc(CN(C)C(=O)CCc2nnc(CCc3cccc(OC)c3)o2)nc1	none
CCn1c(SCCN2CCCCC2)nc2c1c(=O)n(C)c(=O)n2C	none
C#CCN(C[C@H]1[C@H](OC(=O)NCc2ccco2)[C@H](OC(=O)NCc2ccco2)C[C@@H](C(=O)OC)[C@H]1C(=O)OC)S(=O)(=O)c1ccc(C)cc1	none
Cc1ccc(OC(C)C(=O)OCC(=O)Nc2sccc2C(N)=O)cc1 (stereo not drawn)	CHO-K1 Ca ag 15.3
O=C(c1cc(=O)[nH]c2ccccc12)N1CCN(S(=O)(=O)c2ccc(Cl)cc2)CC1	none
C[C@H](CO)N1C[C@H](C)[C@H](CN(C)C(=O)Nc2ccc(-c3cccs3)cc2)OCc2cnnn2CCCC1=O	none
CCCCCOC(=O)Cn1c(=O)oc2ccccc21	none
COC(=O)COc1ccc(S(=O)(=O)NCc2ccc3c(c2)OCO3)cc1C	none
CN1CCc2c(sc(NC(=O)c3cc(Cl)sc3Cl)c2C(N)=O)C1	none
Cc1ccnc2nc(C(=O)OCC(=O)NC3CCCC(C)C3C)nn12 (stereo not drawn)	M1 PAM 29.6
Cc1c(CCC(=O)N[C@@H](CC(C)C)C(=O)O)c(=O)oc2cc3oc4c(c3cc12)CCCC4	none
CCCCn1c(N)c(N(CC(C)C)C(=O)CSCc2c(C)noc2C)c(=O)[nH]c1=O	none
COCc1cc(C)nc(SCC(=O)Nc2ccccc2N2CCOCC2)c1C#N	none
CC1OC2CC(=O)OC2C2=C1C(=O)c1c(O)cccc1C2=O (stereo not drawn)	CHRM1 agonist 16, CHRM1 antagonist 50
COc1ccccc1CN1CCN(Cc2nc(Cc3ccccc3)no2)CC1	none
CN1CCC(OC(=O)COc2ccc(F)cc2)CC1	none
Cc1ccc(-c2nc(=O)[nH]c3ccc(Br)cc23)cc1	none
Cc1cccc(NS(=O)(=O)c2cccc(C(=O)N3CCN(C/C=C/c4ccccc4)CC3)c2)c1	CHRM1 antagonist 32
COc1ccc(Nc2nc(N)nc(CN3CCC(Cc4ccccc4)CC3)n2)cc1	CHRM1 antagonist 33
Nc1sc(-c2ccccc2)n[n+]1Cc1cccc2cccnc12	CHRM1 antagonist 66
O=C(Nc1cccc(Cl)c1)O/N=C\c1ccncc1	none
Cc1ccc(NS(=O)(=O)c2ccc(C(=O)N3CC(C)CC(C)C3)cc2)cc1 (stereo not drawn)	CHRM1 agonist 60, CHO-K1 Ca antag 36, CHO-K1 Ca ag 53, CHRM1 antagonist 53
O=C(CN1CCN(C(=O)CCC(=O)N2CCC(c3ccccc3)=N2)CC1)Nc1ccc(F)cc1	none
CN(c1ccccc1)c1ccc(/C=C/[N+](=O)[O-])cc1	CHRM1 agonist 23, CHO-K1 Ca antag 28, CHO-K1 Ca ag 20, CHRM1 antagonist 64
Cc1ccc(/C=C/C(=O)NCCCN2CCN(CCCNC(=O)/C=C/c3ccc(C)cc3)CC2)cc1	none
CSc1cccc(NS(=O)(=O)c2ccc3c(c2)CCN3C(C)=O)c1	CHO-K1 Ca antag 29, CHO-K1 Ca ag 18
C/C(=N/NC(=O)CNc1ccc(C)cc1)c1ccc(Br)s1	CHO-K1 Ca ag 21
